In PubChem BioAssay (EPA / NIEHS):
Results filed as inconclusive are left out. Calls of active or inactive are those of the source. Rule for the calls: active = hit-call score of the fitted dose curve at least 0.9, where 1 is the maximum; inconclusive = response in the unintended direction; inactive = score below 0.9.

What was measured:
[1] = target: Cellular tumor antigen p53 (Homo sapiens) (UniProt P04637); assay: TOX21_p53_BLA_p2_ratio: Tox21 HCT-116 p53 Agonism Beta-lactamase Assay, Ratio, Phase 2 (AID 2283592)
Outline: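 Gain-of-signal p53 agonism was scored from the beta-lactamase FRET ratio (460/530 nm, 405 nm excitation) in HCT116 cells treated 16 h at 37C, 5% CO2, with DMSO serving as negative control and baseline.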

[2] = TOX21_p53_BLA_p3_viability: Viability Assessment in the Tox21 HCT-116 p53 Agonism Beta-lactamase Assay, Phase 3 (AID 2283593);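 note: cells exposed to compound for 16 h before reading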
Outline: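 Cellular ATP was quantified by CellTiter-Glo luminescence, read after 30 min at room temperature. Beforehand, HCT116 cells (4000/well) received compound 5 h post-seeding, 217-fold diluted from DMSO, then incubated 16 h at 37C.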

[3] = TOX21_p53_BLA_p5_viability: Viability Assessment in the Tox21 HCT-116 p53 Agonism Beta-lactamase Assay, Phase 5 (AID 2283600)
Outline: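 After the 460/530 nm beta-lactamase measurement, the wells received an ATP-detection luciferase reagent; signal was read 30 min later at RT. Compound treatment lasted 16 h on cells pre-incubated 5 h post-seeding.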

[4] = target: Cellular tumor antigen p53 (Homo sapiens) (UniProt P04637); assay: TOX21_p53_BLA_p4_ratio: Tox21 HCT-116 p53 Agonism Beta-lactamase Assay, Ratio, Phase 4 (AID 2283601)
Outline: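 Signal is the blue/green (460nm/530nm) ratio of cleaved versus uncleaved CCF4-AM substrate, read after 2 h substrate loading. Cells were HCT116 carrying the p53-responsive beta-lactamase reporter, dosed 16 h at 37C, 5% CO2; CellTiter-Glo measured in parallel.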

[5] = Tanguay_ZF_120hpf_MORT_legacy: (Legacy) Oregon State University Tanguay Lab 120 Hour Post-fertilization zebrafish Assay for Mortality (AID 2283633);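 for AC50: fitted as increase in binary mortality versus DMSO negative control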
Outline: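 Static waterborne exposure from 6 to 120 hpf at 28C of single dechorionated wild-type (5D) embryos per well, 0.64% DMSO final. Death recorded present/absent by brightfield at 24 and 120 hpf.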

[6] = Tanguay_ZF_120hpf_YSE_legacy: (Legacy) Oregon State University Tanguay Lab 120 Hour Post-fertilization zebrafish Assay for Yolk Sac Edema (AID 2283634);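 for AC50: actives raise the incidence of yolk sac edema above the DMSO baseline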
Outline: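 Presence or absence of yolk sac edema was recorded at 120 hpf in surviving larvae. These were wild-type Tropical 5D embryos, chorion removed at 4 hpf, held in static exposure at 28C from 6 hpf with 0.64% DMSO vehicle.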

[7] = Tanguay_ZF_120hpf_AXIS_legacy: (Legacy) Oregon State University Tanguay Lab 120 Hour Post-fertilization zebrafish Assay for Body Axis Malformation (AID 2283635);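 for AC50: potency for an increased fraction of larvae scored with body axis malformation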
Outline: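 Binary scoring of axis defects at 120 hpf under brightfield, fitted positive versus DMSO. Tropical 5D embryos, chorion removed by pronase at 4 hpf, were singly exposed in sealed, dark plates at 28C from 6 hpf; DMSO 0.64% final.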

[8] = target: Cellular tumor antigen p53 (Homo sapiens) (UniProt P04637); assay: TOX21_p53_BLA_p3_ratio: Tox21 HCT-116 p53 Agonism Beta-lactamase Assay, Ratio, Phase 3 (AID 2283596)
Outline: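 HCT116 p53-bla cells (4000/well) given compound in DMSO (217-fold dilution) after 5 h, incubated 16 h at 37C. CCF4-AM substrate 2 h at room temperature; 460/530 nm emission ratio, gain fitted against DMSO.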

[9] = TOX21_p53_BLA_p4_viability: Viability Assessment in the Tox21 HCT-116 p53 Agonism Beta-lactamase Assay, Phase 4 (AID 2283597);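 note: hits lower the luminescence signal meaning cytotoxicity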
Outline: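 Following a 16 h exposure at 37C, the treated HCT116 wells were first read for the FRET ratio. They were then lysed with CellTiter-Glo, and ATP luminescence was recorded after 30 min at room temperature.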

[10] = target: Cellular tumor antigen p53 (Homo sapiens) (UniProt P04637); assay: TOX21_p53_BLA_p5_ratio: Tox21 HCT-116 p53 Agonism Beta-lactamase Assay, Ratio, Phase 5 (AID 2283599)
Outline: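 Beta-lactamase reporter ratio (blue 460 nm over green 530 nm, 405 nm excitation) after 2 h CCF4-AM loading, in HCT-116 cells exposed 16 h at 37 C to compounds pinned at 217-fold dilution. Increases relative to DMSO baseline scored.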

Cellular tumor antigen p53 (Homo sapiens), sequence (P04637 whole entry, looked up): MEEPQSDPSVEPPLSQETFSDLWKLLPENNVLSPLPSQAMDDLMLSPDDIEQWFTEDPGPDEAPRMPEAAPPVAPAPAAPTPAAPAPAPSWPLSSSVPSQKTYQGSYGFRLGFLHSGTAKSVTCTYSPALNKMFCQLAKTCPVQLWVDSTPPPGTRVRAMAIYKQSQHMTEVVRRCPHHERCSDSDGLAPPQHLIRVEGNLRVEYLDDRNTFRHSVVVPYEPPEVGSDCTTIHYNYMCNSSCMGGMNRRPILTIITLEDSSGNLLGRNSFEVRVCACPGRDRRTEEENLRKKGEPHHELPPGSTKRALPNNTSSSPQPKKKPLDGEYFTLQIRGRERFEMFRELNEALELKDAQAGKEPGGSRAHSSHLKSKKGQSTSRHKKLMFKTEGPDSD

COc1cccc(C(=O)NN(C(=O)c2cc(C)cc(C)c2)C(C)(C)C)c1C
outcome [1]: inactive | outcome [2]: inactive | outcome [3]: inactive | outcome [4]: inactive | outcome [5]: inactive | outcome [6]: inactive | outcome [7]: inactive

CCOP(=O)(SC(C)CC)N1CCSC1=O (stereo not given)
outcome [5]: inactive | outcome [6]: inactive | outcome [7]: inactive

CC(C1CC1)C(O)(Cn1cncn1)c1ccc(Cl)cc1 (stereo not given)
outcome [2]: inactive | outcome [8]: inactive | outcome [9]: inactive | outcome [3]: inactive | outcome [4]: inactive | outcome [5]: inactive | AC50 [6]: 36.3 µM (active) | AC50 [7]: 24.8 µM (active)

C[N+]1(C)CCCCC1
outcome [1]: inactive | outcome [8]: inactive | outcome [10]: inactive | outcome [4]: inactive | outcome [5]: inactive | outcome [6]: inactive | outcome [7]: inactive

CCCOc1nn(C(=O)NS(=O)(=O)c2ccccc2C(=O)OC)c(=O)n1C
outcome [10]: inactive | outcome [4]: inactive | outcome [5]: inactive | outcome [6]: inactive

O=C(O)c1cc(Oc2ccc(C(F)(F)F)cc2Cl)ccc1[N+](=O)[O-]
outcome [5]: inactive | outcome [6]: inactive | outcome [7]: inactive

CCCCSP(=O)(SCCCC)SCCCC
outcome [1]: inactive | outcome [8]: inactive | outcome [9]: inactive | outcome [10]: inactive | outcome [3]: inactive | outcome [4]: inactive | outcome [5]: inactive | AC50 [6]: 7.24 µM (active) | outcome [7]: inactive

CCOP(=S)(Oc1cnc(C(C)(C)C)nc1)OC(C)C (stereo not given)
outcome [1]: inactive | outcome [9]: inactive | outcome [3]: inactive | outcome [4]: inactive | outcome [5]: inactive | outcome [6]: inactive | outcome [7]: inactive

Cc1ccn2nc(S(=O)(=O)Nc3c(F)cccc3F)nc2n1
outcome [5]: inactive | outcome [6]: inactive | outcome [7]: inactive

CCOP(=S)(OCC)SCCSCC
outcome [1]: inactive | outcome [8]: inactive | outcome [9]: inactive | outcome [10]: inactive | outcome [3]: inactive | outcome [4]: inactive | outcome [5]: inactive | outcome [6]: inactive | outcome [7]: inactive

Nc1c(Cl)cc([N+](=O)[O-])cc1Cl
AC50 [6]: 33 µM (active) | AC50 [7]: 40.4 µM (active)

CC(C)[C@H](C(=O)O[C@H](C#N)c1cccc(Oc2ccccc2)c1)c1ccc(Cl)cc1
outcome [1]: inactive | outcome [2]: inactive | outcome [9]: inactive | outcome [10]: inactive | outcome [3]: inactive | outcome [4]: inactive | outcome [5]: inactive | AC50 [6]: 3.2 µM (active) | AC50 [7]: 1.96 µM (active)

Cc1nn(-c2cc(NS(C)(=O)=O)c(Cl)cc2Cl)c(=O)n1C(F)F
outcome [1]: inactive | outcome [8]: inactive | outcome [9]: inactive | outcome [3]: inactive | outcome [4]: inactive | outcome [5]: inactive | outcome [6]: inactive | outcome [7]: inactive

CSc1nc(NC(C)C)nc(NC(C)C)n1
outcome [1]: inactive | outcome [8]: inactive | outcome [3]: inactive | outcome [5]: inactive | outcome [6]: inactive | outcome [7]: inactive

CNC(=O)Oc1cccc2c1OC(C)(C)O2
outcome [1]: inactive | outcome [8]: inactive | outcome [9]: inactive | outcome [10]: inactive | outcome [4]: inactive | outcome [5]: inactive | outcome [6]: inactive | outcome [7]: inactive

COP(=O)(OC)OC(Br)C(Cl)(Cl)Br (stereo not given)
outcome [5]: inactive | outcome [6]: inactive | outcome [7]: inactive

COP(=O)(OC)SCn1c(=O)oc2cc(Cl)cnc21
outcome [1]: inactive | AC50 [8]: 49.1 µM (active) | outcome [9]: inactive | AC50 [10]: 73.7 µM (active) | outcome [3]: inactive | outcome [4]: inactive | outcome [5]: inactive | AC50 [6]: 44 µM (active) | outcome [7]: inactive

CN(C)C(=O)Nc1cccc(C(F)(F)F)c1
outcome [1]: inactive | outcome [8]: inactive | outcome [9]: inactive | outcome [10]: inactive | outcome [3]: inactive | outcome [4]: inactive | outcome [5]: inactive | outcome [6]: inactive | outcome [7]: inactive

CCCCOC(=O)c1ccccc1C(=O)O
outcome [1]: inactive | outcome [8]: inactive | outcome [9]: inactive | outcome [10]: inactive | outcome [3]: inactive | outcome [5]: inactive | outcome [6]: inactive | outcome [7]: inactive

O=[N+]([O-])c1cc(C(F)(F)F)c(Cl)c([N+](=O)[O-])c1Nc1ncc(C(F)(F)F)cc1Cl
outcome [5]: inactive | outcome [6]: inactive | outcome [7]: inactive

CC(Oc1cccc(Cl)c1)C(=O)O (stereo not given)
outcome [1]: inactive | outcome [8]: inactive | outcome [9]: inactive | outcome [10]: inactive | outcome [3]: inactive | outcome [4]: inactive | outcome [5]: inactive | outcome [6]: inactive | outcome [7]: inactive

C=C(C)[C@H]1Cc2c(ccc3c2O[C@@H]2COc4cc(OC)c(OC)cc4[C@@H]2C3=O)O1
AC50 [5]: 0.347 µM (active) | outcome [6]: inactive | outcome [7]: inactive

CCC(=NOC/C=C/Cl)C1=C(O)CC(C2CCOCC2)CC1=O (stereo not given)
outcome [2]: inactive | outcome [3]: inactive | outcome [4]: inactive | outcome [5]: inactive | outcome [6]: inactive | outcome [7]: inactive

CCNc1nc(Cl)nc(NC(C)(C)C#N)n1
outcome [2]: inactive | outcome [9]: inactive | outcome [10]: inactive | outcome [4]: inactive | outcome [5]: inactive | outcome [6]: inactive

CC1=NNC(=O)N(/N=C/c2cccnc2)C1
outcome [1]: inactive | outcome [8]: inactive | outcome [9]: inactive | outcome [3]: inactive | outcome [4]: inactive | outcome [5]: inactive | outcome [6]: inactive | outcome [7]: inactive

CCCSP(=O)(OCC)Oc1ccc(Br)cc1Cl (stereo not given)
outcome [1]: inactive | outcome [8]: inactive | outcome [9]: inactive | outcome [10]: inactive | outcome [3]: inactive | outcome [4]: inactive | outcome [5]: inactive | outcome [6]: inactive | outcome [7]: inactive

CNC(=O)ON=C(C)SC
outcome [3]: inactive | outcome [4]: inactive | outcome [5]: inactive | outcome [6]: inactive | AC50 [7]: 10.1 µM (active)

COc1ccc(C(=CC(=O)N2CCOCC2)c2ccc(Cl)cc2)cc1OC
outcome [8]: inactive | outcome [9]: inactive | outcome [3]: inactive | outcome [4]: inactive | outcome [5]: inactive | AC50 [6]: 48.3 µM (active) | AC50 [7]: 9.11 µM (active)

CCCSP(=O)(OCC)SCCC
outcome [6]: inactive | outcome [7]: inactive

CN(C)[C@@H]1C(=O)C(C(N)=O)=C(O)[C@@]2(O)C(=O)C3=C(O)c4c(O)cccc4[C@@](C)(O)[C@H]3[C@H](O)[C@@H]12
outcome [5]: inactive | outcome [6]: inactive | outcome [7]: inactive

CCOC(=O)COc1cc(-c2nn(C)c(OC(F)F)c2Cl)c(F)cc1Cl
outcome [2]: inactive | outcome [8]: inactive | outcome [9]: inactive | outcome [4]: inactive | outcome [5]: inactive | outcome [6]: inactive | outcome [7]: inactive
